PubChem BioAssay
“And” between values parts separate entries of the source, which are not always exact repeats. Identical values can stand only once. The source made the active and inactive calls. Unless noted, no stated cut-off is given here; in the data, active means inhibition above about 33%; inactive means the rest.

How the values were obtained:
[1] = target: Nuclear receptor coactivator 3 (Homo sapiens) (UniProt Q9Y6Q9); test: NCOA3 GAL4-fusion reporter inhibition – cell-based, luminescence, quadruplicate, confirmation (AID 588792;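 active means mean inhibition over 43.08%, the solvent-only control mean plus 3 SD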;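 further: 0% = DMSO treated cells and 100% = gossypol at 36 µM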); conditions: HEK293 GAL4-SRC3 luciferase reporter, at 3.6 µM, hits give high values
Chain of Nuclear receptor coactivator 3 (Homo sapiens) (Q9Y6Q9 whole entry, looked up, the tested form may be a part): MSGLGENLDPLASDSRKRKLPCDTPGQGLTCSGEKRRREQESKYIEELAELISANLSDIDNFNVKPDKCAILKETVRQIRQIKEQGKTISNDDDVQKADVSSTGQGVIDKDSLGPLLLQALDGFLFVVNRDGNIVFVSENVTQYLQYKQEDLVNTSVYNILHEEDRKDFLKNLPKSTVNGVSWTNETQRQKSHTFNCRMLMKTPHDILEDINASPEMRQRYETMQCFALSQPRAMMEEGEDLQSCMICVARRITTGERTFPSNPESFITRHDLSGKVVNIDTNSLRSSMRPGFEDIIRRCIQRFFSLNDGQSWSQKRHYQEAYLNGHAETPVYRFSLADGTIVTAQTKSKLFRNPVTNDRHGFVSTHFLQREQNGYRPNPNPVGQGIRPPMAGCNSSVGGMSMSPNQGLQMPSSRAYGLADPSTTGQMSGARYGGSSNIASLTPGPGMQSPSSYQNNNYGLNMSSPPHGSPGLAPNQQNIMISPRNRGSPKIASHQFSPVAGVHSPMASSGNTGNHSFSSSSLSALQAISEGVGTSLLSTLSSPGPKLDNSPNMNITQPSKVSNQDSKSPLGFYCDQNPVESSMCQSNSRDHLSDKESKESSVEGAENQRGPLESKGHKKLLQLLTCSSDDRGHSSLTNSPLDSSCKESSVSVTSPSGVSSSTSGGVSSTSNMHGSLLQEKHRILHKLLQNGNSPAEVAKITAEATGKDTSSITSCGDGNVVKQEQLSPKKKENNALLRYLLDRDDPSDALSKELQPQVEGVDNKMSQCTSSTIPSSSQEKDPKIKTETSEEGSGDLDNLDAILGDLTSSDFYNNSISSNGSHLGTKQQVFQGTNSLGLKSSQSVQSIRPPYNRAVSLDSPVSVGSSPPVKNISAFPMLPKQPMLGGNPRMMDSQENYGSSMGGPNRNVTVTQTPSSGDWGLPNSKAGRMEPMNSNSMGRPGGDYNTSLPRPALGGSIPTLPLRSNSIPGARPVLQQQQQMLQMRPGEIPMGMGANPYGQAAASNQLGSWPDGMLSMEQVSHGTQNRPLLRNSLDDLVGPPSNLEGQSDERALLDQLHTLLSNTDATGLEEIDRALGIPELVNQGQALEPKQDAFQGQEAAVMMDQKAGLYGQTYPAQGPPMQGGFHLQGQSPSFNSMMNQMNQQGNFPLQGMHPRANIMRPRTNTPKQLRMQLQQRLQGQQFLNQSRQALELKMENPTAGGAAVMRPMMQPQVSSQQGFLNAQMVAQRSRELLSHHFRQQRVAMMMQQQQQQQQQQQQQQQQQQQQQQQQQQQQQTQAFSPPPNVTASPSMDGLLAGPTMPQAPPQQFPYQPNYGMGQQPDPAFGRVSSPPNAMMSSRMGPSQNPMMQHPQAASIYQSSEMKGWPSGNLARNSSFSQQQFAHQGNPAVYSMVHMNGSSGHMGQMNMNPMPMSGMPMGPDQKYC

[2] = system: transactivating tegument protein VP16 (Human herpesvirus 1), Gal4-VP16 luciferase reporter; test: repression of VP16-driven luciferase reporter – cell-based, luminescence, high throughput, counter-screen for SRC3 inhibitor project (AID 588794; in the data active means inhibition above about 30%); conditions: mammalian cells, at 3.6 µM, hits give high values
[3] = StAR promoter reporter inhibitors, counter-screen for LRH-1 inverse agonist project, cell-based, luminescence, high throughput (AID 651611; in the data active means inhibition above about 28%); conditions: StAR promoter luciferase reporter counterscreen, at 3.6 µM, hits give high values
[4] = target: Nuclear receptor subfamily 5 group A member 2 (Homo sapiens) (UniProt O00482); test: NR5A2 activity suppression in reporter cells – cell-based, luminescence, confirmation (AID 651613; in the data active means inhibition above about 42%;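 further: HEK293T cells co-transfected with LRH-1 and StAR promoter luciferase reporter; 0% = vehicle wells and 100% = parental cells lacking receptor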); conditions: cell-based LRH-1 luciferase reporter, inverse agonism; at 3.6 µM; hits give high values
Chain of Nuclear receptor subfamily 5 group A member 2 (Homo sapiens) (O00482 whole entry, looked up): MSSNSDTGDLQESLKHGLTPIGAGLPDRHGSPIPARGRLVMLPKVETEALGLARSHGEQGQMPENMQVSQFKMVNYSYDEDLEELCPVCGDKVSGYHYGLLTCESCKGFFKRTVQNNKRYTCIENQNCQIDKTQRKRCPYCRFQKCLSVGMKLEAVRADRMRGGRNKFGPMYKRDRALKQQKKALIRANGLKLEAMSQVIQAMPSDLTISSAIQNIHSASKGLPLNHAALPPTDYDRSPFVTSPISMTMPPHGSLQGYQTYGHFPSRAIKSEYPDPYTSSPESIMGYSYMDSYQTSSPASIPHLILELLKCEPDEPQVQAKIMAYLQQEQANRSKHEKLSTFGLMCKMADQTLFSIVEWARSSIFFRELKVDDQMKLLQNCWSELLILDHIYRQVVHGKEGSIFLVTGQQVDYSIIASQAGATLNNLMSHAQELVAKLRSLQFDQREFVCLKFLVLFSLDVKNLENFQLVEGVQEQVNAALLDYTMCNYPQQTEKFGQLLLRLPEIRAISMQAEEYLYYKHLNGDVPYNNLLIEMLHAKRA

[5] = target: Steroidogenic factor 1 (Homo sapiens) (UniProt Q13285); test: inverse agonism at SF1 nuclear receptor – cell-based, luminescence, high throughput, counter-screen for LRH-1 inverse agonist project (AID 651614; in the data active means inhibition above about 44%;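 further: cells cotransfected with StAR promoter reporter and SF1 expression vector; 0% = vehicle on cells with receptor and 100% = vehicle on cells lacking receptor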); conditions: cell-based SF1 luciferase reporter, at 3.6 µM, hits give high values
Chain of Steroidogenic factor 1 (Homo sapiens) (Q13285 whole entry, looked up, the tested form may be a part): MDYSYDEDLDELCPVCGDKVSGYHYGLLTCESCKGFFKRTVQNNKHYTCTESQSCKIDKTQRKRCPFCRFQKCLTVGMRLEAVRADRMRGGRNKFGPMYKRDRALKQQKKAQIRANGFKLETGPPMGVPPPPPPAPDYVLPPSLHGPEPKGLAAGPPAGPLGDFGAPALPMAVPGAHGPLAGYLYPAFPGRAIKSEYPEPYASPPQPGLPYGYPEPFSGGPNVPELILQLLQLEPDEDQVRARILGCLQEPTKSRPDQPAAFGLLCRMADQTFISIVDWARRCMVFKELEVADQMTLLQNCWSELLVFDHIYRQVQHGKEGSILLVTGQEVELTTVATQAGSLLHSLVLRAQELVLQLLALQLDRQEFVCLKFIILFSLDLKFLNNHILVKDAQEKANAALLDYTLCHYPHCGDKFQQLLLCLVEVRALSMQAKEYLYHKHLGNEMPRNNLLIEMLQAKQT

[6] = compounds suppressing VP16-driven luciferase signal – cell-based, luminescence, high throughput, counter-screen for LRH-1 inverse agonist project (AID 651615); conditions: Gal4-VP16 luciferase reporter cells, at 3.6 µM, hits give high values
[7] = system: transactivating tegument protein VP16 (Human herpesvirus 1); test: compounds suppressing VP16-driven luciferase signal – cell-based, luminescence, single concentration, counter-screen for SRC2 inhibitor project (AID 652007; in the data active means inhibition above about 36%); conditions: cell-based VP16 transactivation luciferase reporter, at 8.9 µM, hits give high values
[8] = target: Nuclear receptor coactivator 2 (Homo sapiens) (UniProt Q15596); test: inhibition of GAL4-SRC2 driven luciferase expression – cell-based, luminescence, HEK293, triplicate, confirmation (AID 652008;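 active means mean inhibition above 46.5%, the solvent-only control mean plus 3 SD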;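 further: 0% = DMSO-treated cells and 100% = Gossypol at 36 µM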); conditions: HEK293 GAL4-SRC2 luciferase reporter, at 8.9 µM, hits give high values
Chain of Nuclear receptor coactivator 2 (Homo sapiens) (Q15596 whole entry, looked up, the tested form may be a part): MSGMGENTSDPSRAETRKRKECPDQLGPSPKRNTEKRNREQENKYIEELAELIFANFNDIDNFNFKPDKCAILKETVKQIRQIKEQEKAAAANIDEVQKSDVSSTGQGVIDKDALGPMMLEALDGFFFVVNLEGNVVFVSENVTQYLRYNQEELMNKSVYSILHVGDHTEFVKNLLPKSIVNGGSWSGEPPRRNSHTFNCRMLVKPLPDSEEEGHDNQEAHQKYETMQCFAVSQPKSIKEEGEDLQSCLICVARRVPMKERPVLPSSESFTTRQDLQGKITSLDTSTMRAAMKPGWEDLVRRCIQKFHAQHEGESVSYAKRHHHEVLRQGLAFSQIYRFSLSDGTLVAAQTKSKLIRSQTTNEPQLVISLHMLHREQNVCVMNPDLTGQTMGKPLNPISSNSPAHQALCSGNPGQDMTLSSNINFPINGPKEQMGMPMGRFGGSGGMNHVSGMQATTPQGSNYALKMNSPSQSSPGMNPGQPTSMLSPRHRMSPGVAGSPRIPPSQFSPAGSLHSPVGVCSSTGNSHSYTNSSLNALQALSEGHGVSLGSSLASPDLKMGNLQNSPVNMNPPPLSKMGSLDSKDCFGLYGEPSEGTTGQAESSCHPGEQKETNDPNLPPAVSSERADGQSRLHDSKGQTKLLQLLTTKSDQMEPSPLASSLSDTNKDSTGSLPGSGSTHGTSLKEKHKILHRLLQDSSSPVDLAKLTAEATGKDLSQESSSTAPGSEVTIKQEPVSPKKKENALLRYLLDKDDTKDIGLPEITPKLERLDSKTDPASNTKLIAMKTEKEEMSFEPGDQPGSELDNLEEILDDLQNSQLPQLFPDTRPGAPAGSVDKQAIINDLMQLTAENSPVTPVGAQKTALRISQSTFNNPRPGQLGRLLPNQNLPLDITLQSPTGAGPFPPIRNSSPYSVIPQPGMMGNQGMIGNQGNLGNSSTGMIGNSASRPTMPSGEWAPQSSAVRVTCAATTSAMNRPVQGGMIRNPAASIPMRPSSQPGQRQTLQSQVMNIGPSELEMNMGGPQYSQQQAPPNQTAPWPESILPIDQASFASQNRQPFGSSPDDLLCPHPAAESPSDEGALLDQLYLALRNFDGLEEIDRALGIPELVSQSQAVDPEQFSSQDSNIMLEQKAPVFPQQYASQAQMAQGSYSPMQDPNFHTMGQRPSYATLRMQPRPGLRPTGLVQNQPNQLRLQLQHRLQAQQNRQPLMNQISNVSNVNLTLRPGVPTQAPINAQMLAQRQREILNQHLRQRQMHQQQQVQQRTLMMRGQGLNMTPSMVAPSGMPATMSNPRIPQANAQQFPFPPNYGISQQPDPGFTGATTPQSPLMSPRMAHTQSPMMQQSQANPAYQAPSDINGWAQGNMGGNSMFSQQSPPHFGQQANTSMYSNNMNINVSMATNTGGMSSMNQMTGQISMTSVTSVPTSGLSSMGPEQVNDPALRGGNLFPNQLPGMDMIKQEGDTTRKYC

Measured: inhibition

O=C(NC1CCCCCCC1)c1cc(COc2ccc3ncccc3c2)on1
active: [2] 40.2% | [4] 55% | [5] 54.8% | [6] 51.6%
inactive: [1] 17.3% | [3] 25.3%

CN1/C(=C\C(=O)C[n+]2ccc3ccccc3c2)C(C)(C)c2ccccc21
active: [2] 50.2% | [3] 35.9% | [4] 89.6% | [5] 77.6% | [6] 66.7%
inactive: [1] 24.8%

Cc1ccc(S(=O)(=O)/C(=C/Cl)NC(=O)c2ccccc2)cc1
inactive: [1] 26% | [2] 26.9%
active: [3] 42.9% | [4] 57.7% | [5] 51.5% | [6] 38.8% | [7] 38.9% | [8] 60.8%

Cc1ccccc1C(=O)N/N=C/c1ccc([N+](=O)[O-])s1
inactive: [1] 6.45% | [2] 8.35% | [6] 24.8%
active: [3] 46.1% | [4] 73.2% | [5] 65% | [7] 64.2% | [8] 63.1%

Cc1ccc(S(=O)(=O)Nc2cc(Cl)c(O)c3ncccc23)cc1
inactive: [1] 28.2% | [2] 24.5%
active: [3] 48.1% | [4] 72.1% | [5] 62.2% | [6] 62%

O=C(NCc1cccnc1)/C(=C\c1ccc(-c2cccc(Cl)c2)o1)S(=O)(=O)c1ccccc1
active: [3] 61.8% | [4] 87.1% | [5] 89.3% | [6] 74.9% | [7] 44% | [8] 53.1%
inactive: [1] 37.8% | [2] 13.6%

CCCCCCCCCCCCCCCC[n+]1ccccc1
active: [4] 47.2% and 54.5% | [5] 57.7% and 48.1% | [6] 52.6% and 48.9%
inactive: [1] 16.6% | [2] 25.1% | [3] 23.1% and 10.5% | [7] 13.5% | [8] -2.51%

C=CS(=O)(=O)N(Cc1ccccc1Br)[C@H](CO)Cc1ccccc1
active: [5] 48.7%
inactive: [1] 24.3% | [2] 0.02% | [3] 20.1% | [4] 32.2% | [6] 23.2%

C/C(=N\NC(N)=S)C12CC3CC(CC(C3)C1)C2
inactive: [1] 41.6% | [3] 20.4% | [7] 9.52% | [8] 26.9%
active: [2] 32.8% | [4] 66.1% | [5] 71.4% | [6] 48.1%

CCC(C)Nc1nc(-c2ccccn2)nc2ccccc12 (stereo not drawn)
active: [3] 45.6% | [4] 67.2% | [5] 78.3% | [6] 42.9%
inactive: [1] 3.88% | [2] 11.9%

CCCCCc1ccc(OCCCC[n+]2ccccc2)c(CCCCC)c1
active: [4] 41.8% | [6] 42.3%
inactive: [1] 20.9% | [2] 20.9% | [3] 3.96% | [5] 37.9%

CC(C)N(c1ccccc1)c1ccc(NC(=O)CCl)cc1
active: [3] 32.8% | [4] 72.4% | [5] 60.9%
inactive: [1] 29.3% | [2] -9.17% | [6] -7.77% | [7] 17.1% | [8] 33.1%

COC(=O)/C=C/C(=O)Nc1cccc(C(F)(F)F)c1
active: [3] 46.8% | [4] 46.6% | [5] 58.7%
inactive: [1] 4.81% | [2] 6.7% | [6] 28.6% | [7] 25.8% | [8] 20.4%

COc1ccc(OC)c2nc3c(C(=O)NCCN(C)C)cccc3nc12
inactive: [1] -25.8%
active: [2] 65% | [3] 53.2% | [4] 77.8% | [5] 70.5% | [6] 75.7%

NS(=O)(=O)c1ccc(Sc2nc3ccccc3s2)c([N+](=O)[O-])c1
inactive: [2] 27.4% | [7] 33%
active: [1] 53.3% | [3] 78.7% | [4] 75.3% | [5] 67.5% | [6] 55.2% | [8] 58.3%

Cc1ccc(C(=O)Nc2sc3c(c2C(=O)O)CCC(C)C3)o1 (stereo not drawn)
inactive: [1] 28%
active: [2] 68.3% | [3] 53.4% | [4] 89.5% | [5] 85.8% | [6] 77%

Cc1ccc(NC(=O)c2cc(Cl)ccc2[N+](=O)[O-])cc1C
inactive: [1] 27.3% | [2] 18.5% | [3] 16.6% | [4] 36.5% | [5] 34.6% | [6] 19.6%
